Reference: PubChem BioAssay (NCATS)
Where “and” joins values, the source holds several entries; their conditions need not be identical. Equal entries are not always repeated. Inconclusive results are not listed. A number with no mark means an inactive call. The call rests on the fitted dose curve; in most records, active means well fitted inhibition curve with a large enough effect; inconclusive means small, poorly fitted or top-dose-only effect; inactive means flat fitted curve, though single readings scatter.

Test system: KB-3-1
Assay: Cytotoxic Profiling of Annotated Libraries Using Quantitative High-Throughput Screening (AID 1296008); further: nearly all actives have a fitted effect of over 60% in size
Settings: Five cell lines viability, CellTiter-Glo ATP luminescence, 48-72 h; max response: hits give low values
Excerpt: Cell-based phenotypic screening is a commonly used approach to discover biological pathways, novel drug targets, chemical probes and high-quality hit-to-lead molecules. Many hits identified from high-throughput screening campaign are ruled out through a series of follow-up potency, selectivity/specificity, and cytotoxicity assays. Prioritization of molecules with little or no cytotoxicity for a more in-depth downstream evaluation influence the future direction of projects, so cytotoxicity profiling of the screening libraries at early stage is essential for increasing the likelihood of candidate success. […] For the annotated library, we also examined the primary targets and mechanistic pathways regularly associated with cell death. To our knowledge, this is the first study to use high-throughput screening to profile large libraries for cytotoxicity assessment in both normal and cancer cell lines. In summary, the results generated here constitutes a valuable resource for the scientific community and provides insight on identifying cytotoxic compounds with particular mechanisms of action, and prioritizing compounds with suitable cytotoxicity profile for further evaluation.
A pintool (Kalypsys) was used to transfer 23 nL of compound solution to the 1536-well assay plates. After 48 or 72 hr incubation at 37 degree Celsius, 5% CO2 and 95% humidity, 2.5 uL of CellTiter-Glo (Promega) was dispensed into each well using a dispenser (Aspect Automation, St. Paul, MN) with solenoid valves (Lee Valves, Westbrook CT). Plates were left at room temperature for 10 min before imaging the ATP-coupled luminescence using a ViewLux microplate imager (PerkinElmer, Waltham, MA).
On the % scale 0 is the no-effect control and ±100 the full control effect.

Compound | max response
C[C@@H]1C[C@H]2[C@@H]3CCC4=CC(=O)C=C[C@]4(C)[C@@]3(F)[C@@H](O)C[C@]2(C)[C@@]1(O)C(=O)COC(=O)c1cccc(S(=O)(=O)O)c1 | 21.4%
CN(C)C(=O)CCSC(SCCC(=O)O)c1cccc(/C=C/c2ccc3ccc(Cl)cc3n2)c1 (stereo not given) | -15.2%
NC(=O)c1ccc[n+]([C@@H]2O[C@H](COP(=O)([O-])OP(=O)(O)OC[C@H]3O[C@@H](n4cnc5c(N)ncnc54)[C@H](O)[C@@H]3O)[C@@H](O)[C@H]2O)c1 | -2.72%
CCN(CC)C(=S)S | 3.72%
O=C(O)Cc1cc(I)c(Oc2ccc(O)c(I)c2)c(I)c1 | 1.68% and -7.08%
CO[C@H]1C[C@H](O[C@H]2[C@H](C)[C@@H](O[C@@H]3O[C@H](C)C[C@H](N(C)C)[C@H]3O)[C@@H](C)C[C@]3(CO3)C(=O)[C@H](C)[C@@H](O)[C@@H](C)[C@@H](C)OC(=O)[C@@H]2C)O[C@@H](C)[C@@H]1O | 3.86%
CCCCCCCCCCCCCC(=O)OCC(COP(=O)([O-])OCC[N+](C)(C)C)OC(=O)CCCCCCCCCCCCC (stereo not given) | 15.8%
COc1ccc([C@@H]2CC(=O)c3c(O)cc(O[C@@H]4O[C@H](CO[C@@H]5O[C@@H](C)[C@H](O)[C@@H](O)[C@H]5O)[C@@H](O)[C@H](O)[C@H]4O)cc3O2)cc1O | -3.21%
CCOC(=S)SSC(=S)OCC | 4.67%
CC(C)=CCC/C(C)=C/CC/C(C)=C/CC/C=C(\C)CC/C=C(\C)CCC=C(C)C | 6.34% and -6.32%
O=C1C2CC3CC1CC(O)(C3)C2 | 2.59%
[O]=[Bi][O]C(=O)[O][Bi]=[O] | -15.6%
CCc1ccc(S(=O)(=O)O)cc1 | 6.98%
Cc1cc2nc3c(=O)[nH]c(=O)nc-3n(C[C@H](O)[C@H](O)[C@H](O)COP(=O)(O)OP(=O)(O)OC[C@H]3O[C@@H](n4cnc5c(N)ncnc54)[C@H](O)[C@@H]3O)c2cc1C | -11%
C=O | 3.28%
FCOC(C(F)(F)F)C(F)(F)F | 6.78%
S=C=Nc1ccc(N=C=S)cc1 | -15.9%
CC(CC=O)CCCC(C)(C)O (stereo not given) | 7.65%
C=CC1=C(C(=O)O)N2C(=O)[C@@H](NC(=O)/C(=N\O)c3csc(N)n3)[C@H]2SC1 (stereo in doubt) | 5.78% and -12.7%
O=C(O)c1ccc(NC2OC[C@@H](O)[C@H](O)[C@H]2O)cc1 (stereo not given in full) | -17.7%

Compound | max response
CC(C)(C)NCC(O)c1ccc(O)c(CO)n1 (stereo not given) | -3.71%
CCCCCCCCCCCC(=O)OCC(O)CO (stereo not given) | 4.65%
CCCCCCCCCC(=O)NO | -3.47% and -15%
S=C1SCN(Cc2ccccc2)CN1Cc1ccccc1 | 37.7%
COc1ccc(C[C@H](C)NC[C@@H](O)c2ccc(O)c(NC=O)c2)cc1 | 5.8%
CN[C@@H]1[C@@H](O)[C@@H](O[C@@H]2[C@@H](O)[C@H](OC3OC(CN)=CCC3N)[C@@H](N)C[C@H]2N)OC[C@]1(C)O (stereo not given in full) | -18.5%
C=CCOc1ccc(CC(=O)O)cc1Cl | 11.1%
O=P(O)(O)O | 2.99%
COc1ccccc1N1CCN(CCCC(=O)c2ccc(F)cc2)CC1 | -4.67%
CO/N=C(\C(=O)N[C@@H]1C(=O)N2C(C(=O)[O-])=C(C[n+]3cccc4c3CCC4)CS[C@H]12)c1csc(N)n1 | -1.98%
O=C(O)CCC/C=C\C[C@@H]1[C@@H](/C=C/[C@@H](O)COc2cccc(C(F)(F)F)c2)[C@H](O)C[C@@H]1O | -14.2%
Cc1ccc(C(C)(C)c2ccc(C)cc2)cc1 | -2.63%
CCCCCCCCCCCCCCCCCC[N+](C)(C)CCC[Si](OC)(OC)OC | 8.62%
CCCCC[C@H](O)/C=C/[C@H]1[C@H](O)CC(=O)[C@@H]1CCCCCCC(=O)O | 3.75%
OC[C@H]1O[C@@H](O[C@H]2[C@H](O)[C@@H](O)[C@H](O)O[C@@H]2CO)[C@H](O)[C@@H](O)[C@@H]1O | 4.72%
CC1=CCC2CC1C2(C)C (stereo not given) | 16.6%
CN[C@@H]1[C@H](O[C@H]2[C@H](O[C@H]3[C@H](O)[C@@H](O)[C@H](N=C(N)N)[C@@H](O)[C@@H]3N=C(N)N)O[C@@H](C)[C@]2(O)C=O)O[C@@H](CO)[C@H](O)[C@H]1O | 22.5%
O=C(O)c1ccc(NC(=O)[C@H](Cc2ccc(O)cc2)NC(=O)c2ccccc2)cc1 | 7.82%
CN1C(C(=O)Nc2ccccn2)C(=O)c2sc(Cl)cc2S1(=O)=O (stereo not given) | 5.88%
CNC(=O)[C@H](Cc1c[nH]c2ccccc12)NC(=O)[C@@H](CC(=O)NO)CC(C)C | -8.09%
